According to publication PMC7862700, “An all-to-all approach to the identification of sequence-specific readers for epigenetic DNA modifications on cytosine”:

Experiments:
Test in all cases: DAPPL (digital affinity profiling via proximity ligation, sequencing); 10 mM Tris-HCl pH 7.5, 50 mM NaCl, 1 mM DTT, 4% glycerol, room temperature, 30 min; GST-TFs on glutathione beads, 16-mer random dsDNA library, 0.1% formaldehyde crosslink after washing; high values mean tight binding
Settings in all cases: protein: recombinant; tags: N-terminal GST; dsDNA, one strand shown
FLI1 = target: T1, FLI1 (Homo sapiens, UniProt Q01543 1-452)
T1 sequence: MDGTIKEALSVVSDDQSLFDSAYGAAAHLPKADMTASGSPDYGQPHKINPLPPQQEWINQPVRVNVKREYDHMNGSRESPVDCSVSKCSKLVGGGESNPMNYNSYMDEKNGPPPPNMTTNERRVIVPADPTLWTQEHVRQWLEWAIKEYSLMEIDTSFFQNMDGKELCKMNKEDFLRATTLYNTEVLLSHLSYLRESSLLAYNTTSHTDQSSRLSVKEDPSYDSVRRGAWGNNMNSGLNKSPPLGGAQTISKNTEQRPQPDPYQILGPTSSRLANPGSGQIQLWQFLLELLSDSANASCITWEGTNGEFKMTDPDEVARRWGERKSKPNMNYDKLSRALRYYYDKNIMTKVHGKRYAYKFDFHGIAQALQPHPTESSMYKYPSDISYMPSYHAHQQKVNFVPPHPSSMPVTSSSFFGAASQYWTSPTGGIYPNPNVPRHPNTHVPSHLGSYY
Method in brief: (§1)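 Human transcription factors were made in yeast as GST fusions, captured on glutathione beads and barcoded with DNA. With a tag-only sample included, the pool was incubated with 200 nmole of a random double-stranded 16-mer DNA library in Tris/NaCl/DTT/glycerol buffer at room temperature for 30 min, then crosslinked with 0.1% formaldehyde after washing, ligated by proximity, amplified and sequenced. For binding signal, each hexamer's read frequency for a factor is divided by its frequency for the tag-only sample.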

ELK1 = target: T2, ELK1 (Homo sapiens, UniProt P19419 1-428)
T2 sequence: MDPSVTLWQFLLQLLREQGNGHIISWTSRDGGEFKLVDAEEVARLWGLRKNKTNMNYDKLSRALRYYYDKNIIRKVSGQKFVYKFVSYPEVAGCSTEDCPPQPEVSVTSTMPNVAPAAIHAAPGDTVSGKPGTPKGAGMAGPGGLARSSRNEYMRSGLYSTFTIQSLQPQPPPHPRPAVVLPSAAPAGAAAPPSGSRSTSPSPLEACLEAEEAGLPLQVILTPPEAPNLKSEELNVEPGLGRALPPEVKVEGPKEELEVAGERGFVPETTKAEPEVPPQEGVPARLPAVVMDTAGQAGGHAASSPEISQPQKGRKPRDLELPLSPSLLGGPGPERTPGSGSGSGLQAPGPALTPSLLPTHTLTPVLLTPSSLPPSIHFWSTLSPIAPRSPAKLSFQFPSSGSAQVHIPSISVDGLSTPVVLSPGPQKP
Method in brief: as §1

GABPA = target: T3, GABPA (Homo sapiens, UniProt Q06546 1-454)
T3 sequence: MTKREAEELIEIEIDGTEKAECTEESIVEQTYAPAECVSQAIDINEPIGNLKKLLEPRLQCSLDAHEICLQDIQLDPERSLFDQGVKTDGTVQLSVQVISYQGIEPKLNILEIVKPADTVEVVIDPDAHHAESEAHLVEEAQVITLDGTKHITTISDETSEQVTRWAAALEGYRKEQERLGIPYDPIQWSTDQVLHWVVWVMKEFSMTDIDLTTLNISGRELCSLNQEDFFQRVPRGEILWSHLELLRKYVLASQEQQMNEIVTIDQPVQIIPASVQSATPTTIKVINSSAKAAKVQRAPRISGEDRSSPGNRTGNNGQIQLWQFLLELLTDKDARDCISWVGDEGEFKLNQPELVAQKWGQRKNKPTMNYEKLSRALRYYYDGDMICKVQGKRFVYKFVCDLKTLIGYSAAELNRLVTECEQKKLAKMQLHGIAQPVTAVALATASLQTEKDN
Method in brief: as §1

ERG = target: T4, ERG (Homo sapiens, UniProt P11308 1-479)
T4 sequence: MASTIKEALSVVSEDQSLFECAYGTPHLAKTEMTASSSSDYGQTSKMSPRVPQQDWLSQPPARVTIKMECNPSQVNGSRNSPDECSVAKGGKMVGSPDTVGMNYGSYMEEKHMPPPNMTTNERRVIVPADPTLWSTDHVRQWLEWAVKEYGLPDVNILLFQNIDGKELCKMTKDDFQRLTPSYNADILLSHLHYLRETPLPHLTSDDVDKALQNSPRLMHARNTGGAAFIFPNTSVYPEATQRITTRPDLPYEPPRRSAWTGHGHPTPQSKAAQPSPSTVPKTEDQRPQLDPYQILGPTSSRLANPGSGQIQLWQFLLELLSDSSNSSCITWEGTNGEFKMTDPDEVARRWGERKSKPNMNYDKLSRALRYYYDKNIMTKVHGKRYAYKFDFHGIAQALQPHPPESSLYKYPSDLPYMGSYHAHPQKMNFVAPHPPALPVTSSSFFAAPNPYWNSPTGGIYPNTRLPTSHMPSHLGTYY
Method in brief: as §1

ELF1 = ELF1 (Homo sapiens, UniProt P32519 1-619)
Sequence of ELF1 (P32519 whole entry): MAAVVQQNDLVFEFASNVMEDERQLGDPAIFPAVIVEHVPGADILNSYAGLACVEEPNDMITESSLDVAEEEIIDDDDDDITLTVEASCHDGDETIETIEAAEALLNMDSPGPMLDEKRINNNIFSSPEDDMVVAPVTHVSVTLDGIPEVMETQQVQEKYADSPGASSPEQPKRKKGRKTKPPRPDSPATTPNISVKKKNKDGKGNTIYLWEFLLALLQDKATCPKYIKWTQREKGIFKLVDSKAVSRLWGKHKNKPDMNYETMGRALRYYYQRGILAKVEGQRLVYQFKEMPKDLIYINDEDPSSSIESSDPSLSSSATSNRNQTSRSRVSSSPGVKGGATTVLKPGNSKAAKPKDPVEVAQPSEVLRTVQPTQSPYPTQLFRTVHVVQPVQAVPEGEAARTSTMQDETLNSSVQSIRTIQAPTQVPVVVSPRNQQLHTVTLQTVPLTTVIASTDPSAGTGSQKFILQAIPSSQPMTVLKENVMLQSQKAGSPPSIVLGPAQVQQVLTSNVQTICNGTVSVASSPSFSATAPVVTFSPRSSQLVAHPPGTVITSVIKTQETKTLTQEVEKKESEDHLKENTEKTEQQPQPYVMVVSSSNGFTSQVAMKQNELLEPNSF
Method in brief: as §1

EHF = target: T5, EHF (Homo sapiens, UniProt Q9NZC4 1-300)
T5 sequence: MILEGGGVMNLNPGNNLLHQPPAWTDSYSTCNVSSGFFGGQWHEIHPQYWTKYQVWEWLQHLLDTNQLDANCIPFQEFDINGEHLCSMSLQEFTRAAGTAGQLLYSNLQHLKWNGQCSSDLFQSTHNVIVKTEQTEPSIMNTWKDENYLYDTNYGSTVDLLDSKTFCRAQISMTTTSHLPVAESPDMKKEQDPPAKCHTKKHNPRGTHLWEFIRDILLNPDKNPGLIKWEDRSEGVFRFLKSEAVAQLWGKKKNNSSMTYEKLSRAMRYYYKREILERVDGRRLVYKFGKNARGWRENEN
Method in brief: as §1

SPI1 = SPI1 (Homo sapiens, UniProt P17947 1-270)
Method in brief: as §1

SPIB = SPIB (Homo sapiens, UniProt Q01892 1-262)
Sequence of SPIB (Q01892 whole entry): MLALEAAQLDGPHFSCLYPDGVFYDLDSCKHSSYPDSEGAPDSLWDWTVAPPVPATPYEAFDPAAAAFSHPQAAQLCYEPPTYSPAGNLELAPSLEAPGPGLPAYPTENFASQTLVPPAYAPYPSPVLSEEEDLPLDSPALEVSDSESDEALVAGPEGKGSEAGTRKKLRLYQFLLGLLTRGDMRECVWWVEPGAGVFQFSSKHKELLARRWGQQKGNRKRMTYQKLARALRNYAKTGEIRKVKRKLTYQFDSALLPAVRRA
Method in brief: as §1

ELK3 = target: T6, ELK3 (Homo sapiens, UniProt P41970 1-407)
T6 sequence: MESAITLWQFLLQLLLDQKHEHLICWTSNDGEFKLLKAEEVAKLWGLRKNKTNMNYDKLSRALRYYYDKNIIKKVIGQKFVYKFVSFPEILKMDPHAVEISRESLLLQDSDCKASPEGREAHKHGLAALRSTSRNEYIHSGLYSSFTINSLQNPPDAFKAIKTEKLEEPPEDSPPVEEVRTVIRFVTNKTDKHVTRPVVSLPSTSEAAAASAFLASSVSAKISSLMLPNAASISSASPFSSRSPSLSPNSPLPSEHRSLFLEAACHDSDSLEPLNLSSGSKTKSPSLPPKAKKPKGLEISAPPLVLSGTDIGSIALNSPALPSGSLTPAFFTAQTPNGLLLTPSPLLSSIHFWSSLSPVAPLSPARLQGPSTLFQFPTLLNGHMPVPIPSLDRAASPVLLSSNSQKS
Method in brief: as §1

Row | Sequence | binding signal (FLI1) | binding signal (ELK1) | binding signal (GABPA) | binding signal (ERG) | binding signal (ELF1) | binding signal (EHF) | binding signal (SPI1) | binding signal (SPIB) | binding signal (ELK3)
1 | CCCCCT | 1.22 fold enrichment (6-mer frequency, TF over GST control) | 1.26 fold enrichment (6-mer frequency, TF over GST control) | 1.25 fold enrichment (6-mer frequency, TF over GST control) | 1.21 fold enrichment (6-mer frequency, TF over GST control) | 1.33 fold enrichment (6-mer frequency, TF over GST control) | 1.26 fold enrichment (6-mer frequency, TF over GST control) | 1.19 fold enrichment (6-mer frequency, TF over GST control) | 1.24 fold enrichment (6-mer frequency, TF over GST control) | 1.32 fold enrichment (6-mer frequency, TF over GST control)
2 | TACATA | 1.18 fold enrichment (6-mer frequency, TF over GST control) | 1.19 fold enrichment (6-mer frequency, TF over GST control) | 1.22 fold enrichment (6-mer frequency, TF over GST control) | 1.24 fold enrichment (6-mer frequency, TF over GST control) | 1.18 fold enrichment (6-mer frequency, TF over GST control) | 1.17 fold enrichment (6-mer frequency, TF over GST control) | 1.15 fold enrichment (6-mer frequency, TF over GST control) | 1.22 fold enrichment (6-mer frequency, TF over GST control) | 1.19 fold enrichment (6-mer frequency, TF over GST control)
3 | TCACGT | 1.28 fold enrichment (6-mer frequency, TF over GST control) | 1.3 fold enrichment (6-mer frequency, TF over GST control) | 1.31 fold enrichment (6-mer frequency, TF over GST control) | 1.29 fold enrichment (6-mer frequency, TF over GST control) | 1.17 fold enrichment (6-mer frequency, TF over GST control) | 1.14 fold enrichment (6-mer frequency, TF over GST control) | 1.24 fold enrichment (6-mer frequency, TF over GST control) | 1.18 fold enrichment (6-mer frequency, TF over GST control) | 1.16 fold enrichment (6-mer frequency, TF over GST control)
4 | CCACTA | 1.1 fold enrichment (6-mer frequency, TF over GST control) | 1.14 fold enrichment (6-mer frequency, TF over GST control) | 1.14 fold enrichment (6-mer frequency, TF over GST control) | 1.08 fold enrichment (6-mer frequency, TF over GST control) | 1.13 fold enrichment (6-mer frequency, TF over GST control) | 1.06 fold enrichment (6-mer frequency, TF over GST control) | 1.04 fold enrichment (6-mer frequency, TF over GST control) | 1.04 fold enrichment (6-mer frequency, TF over GST control) | 1.22 fold enrichment (6-mer frequency, TF over GST control)
5 | GCTCGC | 1.39 fold enrichment (6-mer frequency, TF over GST control) | 1.29 fold enrichment (6-mer frequency, TF over GST control) | 1.41 fold enrichment (6-mer frequency, TF over GST control) | 1.29 fold enrichment (6-mer frequency, TF over GST control) | 1.42 fold enrichment (6-mer frequency, TF over GST control) | 1.27 fold enrichment (6-mer frequency, TF over GST control) | 1.29 fold enrichment (6-mer frequency, TF over GST control) | 1.42 fold enrichment (6-mer frequency, TF over GST control) | 1.38 fold enrichment (6-mer frequency, TF over GST control)
6 | TGCTCG | 1.3 fold enrichment (6-mer frequency, TF over GST control) | 1.2 fold enrichment (6-mer frequency, TF over GST control) | 1.21 fold enrichment (6-mer frequency, TF over GST control) | 1.17 fold enrichment (6-mer frequency, TF over GST control) | 1.18 fold enrichment (6-mer frequency, TF over GST control) | 1.17 fold enrichment (6-mer frequency, TF over GST control) | 1.35 fold enrichment (6-mer frequency, TF over GST control) | 1.27 fold enrichment (6-mer frequency, TF over GST control) | 1.04 fold enrichment (6-mer frequency, TF over GST control)
7 | CTTGAT | 1.52 fold enrichment (6-mer frequency, TF over GST control) | 1.53 fold enrichment (6-mer frequency, TF over GST control) | 1.52 fold enrichment (6-mer frequency, TF over GST control) | 1.34 fold enrichment (6-mer frequency, TF over GST control) | 1.42 fold enrichment (6-mer frequency, TF over GST control) | 1.51 fold enrichment (6-mer frequency, TF over GST control) | 1.27 fold enrichment (6-mer frequency, TF over GST control) | 1.41 fold enrichment (6-mer frequency, TF over GST control) | 1.34 fold enrichment (6-mer frequency, TF over GST control)
